Measurements published in PubChem BioAssay (NCATS).
Records with an inconclusive call do not appear. The source made the active and inactive calls. Unless noted, calls follow the shape of the dose curve; as a rule, active = well fitted curve in the direction sought with a large enough effect; inconclusive = small, poorly fitted or top-dose-only effect, or another doubt; inactive = no such curve, though single readings can be large; an effect the other way counts as inactive or inconclusive.

Tests used:
[1] = AP1 Signaling Pathway (AID 357; active = well fitted curve in either direction with a large enough effect, not every such curve was filed as active;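 also: ME-180 reporter cells stimulated with EGF at its EC50 level; % is scaled to controls: 0 for no effect and ±100 for the full control effect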)
Summary of the method: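 Beta-lactamase reporter under AP-1 response element, ME-180 background. Stimulus: EC50 EGF. Compound exposure 5 h, 37 °C. Detection: CCF4, 2.5 h RT, 460/530 nm. Values: AC50 from titration.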

[2] = target: Cytochrome P450 1A2 (Homo sapiens) (UniProt P05177); assay: p450-cyp1a2 (AID 410; calls by dose curve;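 also: -100% = full effect of reference inhibitor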)
Sequence of Cytochrome P450 1A2 (Homo sapiens) (P05177 whole entry, looked up): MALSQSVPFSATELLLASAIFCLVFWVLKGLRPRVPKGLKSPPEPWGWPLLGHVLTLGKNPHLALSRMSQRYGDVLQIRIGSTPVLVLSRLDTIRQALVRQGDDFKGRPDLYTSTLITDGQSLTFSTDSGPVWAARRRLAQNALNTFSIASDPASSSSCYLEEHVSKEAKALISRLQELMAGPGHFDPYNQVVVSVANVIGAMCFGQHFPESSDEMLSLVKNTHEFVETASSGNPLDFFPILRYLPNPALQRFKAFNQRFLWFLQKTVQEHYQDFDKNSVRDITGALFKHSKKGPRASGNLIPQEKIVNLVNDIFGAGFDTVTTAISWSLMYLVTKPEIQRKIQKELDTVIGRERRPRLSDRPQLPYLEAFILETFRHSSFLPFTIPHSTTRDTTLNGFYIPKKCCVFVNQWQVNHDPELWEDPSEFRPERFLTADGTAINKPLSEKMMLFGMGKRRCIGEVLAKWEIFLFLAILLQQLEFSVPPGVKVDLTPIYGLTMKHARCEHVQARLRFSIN
Summary of the method: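 Human CYP1A2 (20nM) demethylated Luciferin-ME at its Km (100uM) in 100mM KPO4. After 10 min compound preincubation, NADPH regeneration ran the reaction 60 min at room temperature. Luciferin was read by luminescence, normalized to 57 uM furafylline.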

[3] = NFAT Signaling Pathway (AID 444; active = well fitted curve in either direction with a large enough effect, not every such curve was filed as active;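 also: carbachol stimulus at about its EC50 of 1 µM final; % is scaled to controls: 0 for no effect and ±100 for the full control effect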); conditions: Jurkat NFAT-bla M1, carbachol, beta-lactamase ratio, 5 h; at 17.2 µM (top of the series) unless noted
Summary of the method: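 Jurkat cells with NFAT-driven β-lactamase reporter and co-expressed M1 receptor, stimulated with carbachol (final 1 uM, ~EC50), compound titration, 5 h at 37 °C. CCF4 loaded 1 h at RT; 460/530 nm ratio gave %activity and AC50.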

[4] = Stat Signaling Pathway (AID 446; active = well fitted curve in either direction with a large enough effect, not every such curve was filed as active;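 also: ME-180 cervical cancer cells given 40 pM IL-6 alongside compound; SIE-controlled beta-lactamase reporter measured as 460/530 nm FRET emission ratio; % is scaled to controls: 0 for no effect and ±100 for the full control effect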)
Summary of the method: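 ME-180 cells carrying a SIE-driven beta-lactamase reporter are stimulated with 40 pM IL-6 for 5 h at 37C in the presence of compound. The 460/530 nm FRET substrate ratio is read after 2.5 h at RT. Data are normalised to 300 pM IL-6 and to 125 nM JAK inhibitor controls.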

[5] = target: Glucocorticoid receptor (Homo sapiens) (UniProt P04150); assay: GR-GFP Redistribution (AID 450;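 active = compounds whose dose series gives a full or clear partial fitted curve of increased nuclear translocation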; also: potency is read from the fitted curve at half-maximal effect); conditions: U2OS GR-GFP nuclear translocation, laser cytometry, 2 h
Sequence of Glucocorticoid receptor (Homo sapiens) (P04150 whole entry, looked up, the tested form may be a part): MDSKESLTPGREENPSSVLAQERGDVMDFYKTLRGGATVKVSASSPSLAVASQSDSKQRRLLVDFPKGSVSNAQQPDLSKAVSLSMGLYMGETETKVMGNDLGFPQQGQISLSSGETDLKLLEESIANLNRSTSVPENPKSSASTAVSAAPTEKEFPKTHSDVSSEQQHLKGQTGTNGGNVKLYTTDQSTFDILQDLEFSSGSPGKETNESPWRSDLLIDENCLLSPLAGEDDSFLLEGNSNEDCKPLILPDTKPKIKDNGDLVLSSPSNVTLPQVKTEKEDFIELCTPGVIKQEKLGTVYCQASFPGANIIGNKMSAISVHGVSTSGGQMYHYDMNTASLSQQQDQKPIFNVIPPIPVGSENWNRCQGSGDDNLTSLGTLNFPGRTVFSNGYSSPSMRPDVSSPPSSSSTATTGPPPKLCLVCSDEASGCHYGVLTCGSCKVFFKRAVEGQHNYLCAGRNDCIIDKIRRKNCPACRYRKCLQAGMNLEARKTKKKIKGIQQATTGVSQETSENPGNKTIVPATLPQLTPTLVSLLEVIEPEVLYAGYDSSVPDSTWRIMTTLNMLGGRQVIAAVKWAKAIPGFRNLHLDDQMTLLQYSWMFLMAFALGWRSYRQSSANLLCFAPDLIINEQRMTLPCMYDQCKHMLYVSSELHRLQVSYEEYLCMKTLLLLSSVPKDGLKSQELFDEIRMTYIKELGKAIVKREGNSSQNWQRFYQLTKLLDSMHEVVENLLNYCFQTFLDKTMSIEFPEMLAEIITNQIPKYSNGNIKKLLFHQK

[6] = target: Glucocorticoid receptor (Homo sapiens) (UniProt P04150); assay: GR-EFC Redistribution (AID 451; calls by dose curve; also: potency is read from the fitted curve at half-maximal effect); conditions: CHO-K1 GR-EFC translocation, beta-gal luminescence, 2 h
Summary of the method: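 CHO-K1 cells expressing nuclear EA and GR-ED fragments of b-gal; compounds titrated up to 46 uM final, 2 h at 37 C. GR nuclear translocation read as complemented b-gal luminescence after 1 h RT detection.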

[7] = target: Mitogen-activated protein kinase 10 (Mus musculus) (UniProt Q61831); assay: JNK3 AlphaScreen Assay (AID 530; active = well fitted curve in either direction with a large enough effect, not every such curve was filed as active;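 also: kinase came from lysate of stimulated human HepG2 cells; signal reports phosphorylation of biotinylated GST-cJun 1-79 at Ser73 with 10 µM ATP; % is scaled to controls: 0 for no effect and ±100 for the full control effect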)
Summary of the method: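 qHTS format: compounds tested as titrations against IL-1beta/TNF-alpha-activated HepG2 lysate JNK3 with biotin-GST-cJun substrate and 10 uM ATP at room temperature. Loss of anti-phospho-cJun AlphaScreen signal indicates inhibition.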

[8] = target: 3',5'-cyclic-AMP phosphodiesterase 4B (Homo sapiens) (UniProt Q07343); assay: qHTS Assay for Inhibitors of PDE-IV (AID 607; active = well fitted activation curve with a large enough effect in the main read-out, with a control signal flat, not every such curve was filed as active; also: % of control where 0% means no effect)
Sequence of 3',5'-cyclic-AMP phosphodiesterase 4B (Homo sapiens) (Q07343 whole entry, looked up): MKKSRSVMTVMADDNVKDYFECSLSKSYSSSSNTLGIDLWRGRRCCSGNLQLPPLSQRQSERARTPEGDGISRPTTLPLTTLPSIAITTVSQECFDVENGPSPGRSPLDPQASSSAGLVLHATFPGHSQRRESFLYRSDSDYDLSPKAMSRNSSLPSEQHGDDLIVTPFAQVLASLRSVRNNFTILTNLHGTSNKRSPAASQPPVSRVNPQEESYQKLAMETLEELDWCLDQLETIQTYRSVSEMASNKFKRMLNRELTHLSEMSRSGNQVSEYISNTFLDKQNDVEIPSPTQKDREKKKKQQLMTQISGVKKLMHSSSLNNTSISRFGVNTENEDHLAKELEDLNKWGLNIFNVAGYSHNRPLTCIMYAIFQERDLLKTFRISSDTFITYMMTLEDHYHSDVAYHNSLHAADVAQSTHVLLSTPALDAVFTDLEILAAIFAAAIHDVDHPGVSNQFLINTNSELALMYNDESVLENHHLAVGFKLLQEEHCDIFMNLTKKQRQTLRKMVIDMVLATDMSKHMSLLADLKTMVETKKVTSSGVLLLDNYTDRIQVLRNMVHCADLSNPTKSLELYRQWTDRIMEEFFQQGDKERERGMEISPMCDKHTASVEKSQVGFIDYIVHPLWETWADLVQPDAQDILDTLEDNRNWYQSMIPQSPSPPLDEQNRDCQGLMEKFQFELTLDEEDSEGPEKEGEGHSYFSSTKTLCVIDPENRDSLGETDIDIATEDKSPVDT
Summary of the method: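 HEK293 ACTOne cells with CNG channel (1000/well), endogenous PDE4; membrane potential dye, compounds up to 22.9 uM final. Fluorescence Ex 535/Em 590; RO 20-1724 (100 uM final) as reference.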

[9] = qHTS Assay for Lipid Storage Modulators (AID 1519; calls by dose curve); conditions: Drosophila S3 cells, BODIPY lipid droplet/cell ratio, laser cytometry, cells loaded with oleic acid; for activity change, negative = inhibition: at 25.7 µM (top of the series)
Summary of the method: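 Cells seeded at 5,000 per well were treated with compounds over a concentration series and loaded with oleic acid (400 uM, as added). Lipid droplet fluorescence (488 nm excitation, 500-530 nm channel) was read by laser-scanning cytometry and normalized to 20 uM Triacsin C.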

[10] = target: ATP-dependent 6-phosphofructokinase (Trypanosoma brucei brucei) (UniProt O15648); assay: qHTS Assay to Find Inhibitors of T. brucei phosphofructokinase: hit validation (AID 492961); also: % is scaled to controls: 0 for no effect and ±100 for the full control effect
Sequence of ATP-dependent 6-phosphofructokinase (Trypanosoma brucei brucei) (O15648 whole entry, looked up): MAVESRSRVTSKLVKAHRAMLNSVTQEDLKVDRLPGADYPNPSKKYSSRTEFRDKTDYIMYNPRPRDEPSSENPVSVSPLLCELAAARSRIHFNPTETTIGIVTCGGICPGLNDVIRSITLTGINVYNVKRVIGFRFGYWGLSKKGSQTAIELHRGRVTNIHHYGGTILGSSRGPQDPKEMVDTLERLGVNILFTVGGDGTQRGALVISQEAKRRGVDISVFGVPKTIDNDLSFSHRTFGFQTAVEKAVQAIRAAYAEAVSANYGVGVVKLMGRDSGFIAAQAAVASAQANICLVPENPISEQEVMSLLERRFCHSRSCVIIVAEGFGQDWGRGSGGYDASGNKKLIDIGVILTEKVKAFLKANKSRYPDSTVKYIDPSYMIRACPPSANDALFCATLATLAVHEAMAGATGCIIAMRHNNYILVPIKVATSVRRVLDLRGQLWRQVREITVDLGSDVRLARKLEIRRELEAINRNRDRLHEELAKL
Summary of the method: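 Luminescence from ADP-Glo reports ADP generated as T. brucei PFK (1.25 nM) phosphorylates 0.5 mM fructose-6-phosphate using 0.1 mM ATP. Reactions ran 45 min at room temperature, pH 8.0.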

[11] = target: Ubiquitin carboxyl-terminal hydrolase 1 (Homo sapiens) (UniProt O94782); assay: Inhibitors of USP1/UAF1: Pilot qHTS (AID 504865);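 also: rhodamine fluorescence freed from ubiquitin-rhodamine substrate followed over time; top concentration of the series differs between compounds; % is scaled to controls: 0 for no effect and ±100 for the full control effect; nearly all actives have a fitted effect of over 35% in size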
Sequence of Ubiquitin carboxyl-terminal hydrolase 1 (Homo sapiens) (O94782 whole entry, looked up): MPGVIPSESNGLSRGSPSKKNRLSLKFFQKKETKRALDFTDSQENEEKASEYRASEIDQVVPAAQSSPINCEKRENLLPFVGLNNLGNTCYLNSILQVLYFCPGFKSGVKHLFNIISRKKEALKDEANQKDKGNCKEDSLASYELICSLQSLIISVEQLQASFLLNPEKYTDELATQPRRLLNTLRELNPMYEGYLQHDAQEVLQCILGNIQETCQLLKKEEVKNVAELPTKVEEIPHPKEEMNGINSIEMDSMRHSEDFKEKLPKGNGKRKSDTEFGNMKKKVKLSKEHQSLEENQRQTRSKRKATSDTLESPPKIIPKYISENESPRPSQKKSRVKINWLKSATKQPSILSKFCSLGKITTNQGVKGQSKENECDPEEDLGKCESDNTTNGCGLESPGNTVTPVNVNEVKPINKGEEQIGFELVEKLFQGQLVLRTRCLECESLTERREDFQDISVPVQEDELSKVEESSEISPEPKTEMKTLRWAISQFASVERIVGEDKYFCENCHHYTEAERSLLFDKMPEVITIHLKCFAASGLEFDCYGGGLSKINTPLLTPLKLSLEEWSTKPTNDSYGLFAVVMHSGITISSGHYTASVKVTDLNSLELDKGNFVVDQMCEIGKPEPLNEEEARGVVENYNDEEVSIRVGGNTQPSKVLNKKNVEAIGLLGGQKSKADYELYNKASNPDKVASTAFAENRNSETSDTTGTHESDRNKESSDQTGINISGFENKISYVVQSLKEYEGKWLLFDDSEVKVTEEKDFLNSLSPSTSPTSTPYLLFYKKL
Summary of the method: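 In 50mM HEPES pH 7.8 containing 0.5mM EDTA, 1mM TCEP, 0.1 mg/ml BSA and 0.01% Tween-20, 1nM USP1/UAF1 is exposed to compound for 15 min, then Ub-Rho (150nM final) is added and fluorescence is read over time.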

[12] = target: Luciferin 4-monooxygenase (Photinus pyralis) (UniProt P08659); assay: Biochemical firefly luciferase enzyme assay for NPC (AID 624030);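 also: purified P. pyralis luciferase at 10 nM with luciferin and ATP substrate; 0% = DMSO and -100% = full luciferase inhibition by PTC124 control; nearly all actives have a fitted effect of over 70% in size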
Sequence of Luciferin 4-monooxygenase (Photinus pyralis) (P08659 whole entry, looked up): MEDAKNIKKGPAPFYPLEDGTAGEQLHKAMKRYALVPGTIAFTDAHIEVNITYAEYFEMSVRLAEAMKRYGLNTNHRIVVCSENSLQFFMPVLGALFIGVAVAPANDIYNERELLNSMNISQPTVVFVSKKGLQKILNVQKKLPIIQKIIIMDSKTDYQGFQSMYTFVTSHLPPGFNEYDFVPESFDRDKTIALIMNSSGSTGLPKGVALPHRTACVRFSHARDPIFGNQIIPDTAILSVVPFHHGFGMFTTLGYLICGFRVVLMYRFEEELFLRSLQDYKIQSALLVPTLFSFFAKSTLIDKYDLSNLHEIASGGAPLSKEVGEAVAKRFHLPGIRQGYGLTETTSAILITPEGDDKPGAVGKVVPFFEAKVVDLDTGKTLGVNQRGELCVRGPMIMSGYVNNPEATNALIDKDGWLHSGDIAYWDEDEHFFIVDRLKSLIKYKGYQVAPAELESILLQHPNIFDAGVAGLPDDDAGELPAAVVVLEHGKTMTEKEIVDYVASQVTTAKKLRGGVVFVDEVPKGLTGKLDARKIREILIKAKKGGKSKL
Summary of the method: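 Purified P. pyralis luciferase at 10 nM in 50 mM Tris Acetate (final), luminescence read within 5 minutes of enzyme addition to compounds. Activity normalised to PTC124 versus DMSO; concentration-response curves classed by r2, magnitude and activity.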

[13] = S16 Schwann cell viability assay (CellTiter-Glo assay) (AID 624031);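 also: cellular ATP luminescence as a viability measure; plate controls were DMSO-treated cells for no effect and cell-free wells for full effect; nearly all actives have a fitted effect of over 70% in size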
Summary of the method: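 Luminescent ATP read-out (CellTiter-Glo) after 24 h compound exposure of native S16 rat Schwann cells at 37 °C. Signals were normalized between cell-free wells and DMSO-treated cells, set as 0% activity.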

[14] = tested on: C2A; assay: qHTS profiling for inhibitors of Plasmodium falciparum proliferation (AID 504749);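 also: 0% = DMSO vehicle and full inhibition = artemisinin control; nearly all actives have a fitted effect of over 60% in size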; conditions: P. falciparum in erythrocytes, SYBR Green DNA, 72 h; series mostly up to 12.8 µM
Summary of the method: (§1)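 Readout was DNA-dye fluorescence from lysed cultures, ex 485/em 535 nm. Parasitized red cells had grown 72 h with compound; data scaled between 0.29 uM artemisinin and DMSO wells and corrected using vehicle-only plates.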

[15] = tested on: CP191; assay: as above; conditions: P. falciparum in erythrocytes, SYBR Green DNA, 72 h; series mostly up to 12.8 µM
Summary of the method: as §1

[16] = tested on: CP250; assay: as above; conditions: P. falciparum in erythrocytes, SYBR Green DNA, 72 h; series mostly up to 12.8 µM
Summary of the method: as §1

[17] = tested on: FAB9; assay: as above; conditions: P. falciparum in erythrocytes, SYBR Green DNA, 72 h; series mostly up to 12.8 µM
Summary of the method: as §1

[18] = tested on: JCK; assay: as above; conditions: P. falciparum in erythrocytes, SYBR Green DNA, 72 h; series mostly up to 12.8 µM
Summary of the method: as §1

[19] = tested on: SC27B; assay: as above; conditions: P. falciparum in erythrocytes, SYBR Green DNA, 72 h; series mostly up to 12.8 µM
Summary of the method: as §1

[20] = as above; conditions: P. falciparum in erythrocytes, SYBR Green DNA, 72 h, at 12.8 µM (top of the series)
Summary of the method: as §1

[21] = measured here: cell count channel max response
[22] = measured here: lipid channel max response

O=C1O[C@H](CN2CCOCC2)CN1/N=C\c1ccc([N+](=O)[O-])o1
inactive: outcome [1] | Potency [2] | activity change, negative = inhibition [3] -16.1% | outcome [4] | Potency [5] > 20.6 µM | Potency [6] > 20.6 µM | Potency [7] | outcome [8] | activity change, negative = inhibition [9] -9.12% | outcome [10] | Potency [11] | Potency [12] | outcome [13] | Potency [14] | Potency [15] | Potency [16] | Potency [17] | Potency [18] | Potency [19]
-26.5%: max response [9, 22]
-19.2%: max response [9, 21]

CC(=O)[C@@]1(O)CC[C@H]2[C@H]3C[C@@H](C)C4=CC(=O)C=C[C@]4(C)[C@@]3(F)[C@@H](O)C[C@]21C
-19.8%: max response [9, 22]
inactive: outcome [1] | Potency [2] | activity change, negative = inhibition [3] 5.97% | outcome [4] | Potency [7] | outcome [8] | activity change, negative = inhibition [9] -6.74% | outcome [10] | Potency [11] | Potency [12] | outcome [13] | activity, negative = inhibition ([20]; parasite line A) -2.85% | activity, negative = inhibition ([20]; parasite line B) -0.507% | Potency [14] | Potency [15] | Potency [16] | Potency [17] | Potency [18] | Potency [19]
active: Potency [5] 0.00155 µM | Potency [6] 0.00821 µM
-14.1%: max response [9, 21]

COc1ccc2c3c([nH]c2c1)[C@@H]1C[C@@H]2[C@@H](C[C@H](O)[C@H](OC)[C@H]2C(=O)O)CN1CC3
-20%: max response [9, 22]
inactive: outcome [1] | Potency [2] | activity change, negative = inhibition [3] -14.4% | outcome [4] | Potency [5] > 20.6 µM | Potency [6] > 20.6 µM | Potency [7] | outcome [8] | activity change, negative = inhibition [9] -2.35% | Potency [11]
-18.6%: max response [9, 21]

CN[C@@H]1[C@H](O[C@H]2[C@@H](O[C@@H]3[C@@H](O)[C@@H](O)[C@@H](N=C(N)N)[C@@H](O)[C@@H]3N=C(N)N)O[C@@H](C)[C@]2(O)CO)O[C@H](CO)[C@@H](O)[C@@H]1O
inactive: outcome [1] | Potency [2] | activity change, negative = inhibition [3] 1.68% | outcome [4] | Potency [5] > 20.6 µM | Potency [6] > 20.6 µM | Potency [7] | outcome [8] | activity change, negative = inhibition [9] -1.28% | Potency [11]
-9.77%: max response [9, 21]
-12.5%: max response [9, 22]

CS(=O)(=O)c1ccc([C@H](O)[C@H](CO)NC(=O)C(Cl)Cl)cc1
inactive: outcome [1] | Potency [2] | activity change, negative = inhibition [3] 1.44% | outcome [4] | Potency [5] > 20.6 µM | Potency [6] > 20.6 µM | Potency [7] | outcome [8] | activity change, negative = inhibition [9] -0.717% | outcome [10] | Potency [11] | Potency [12] | outcome [13] | activity, negative = inhibition ([20]; parasite line A) -20.3% | activity, negative = inhibition ([20]; parasite line B) -19.1% | Potency [14] | Potency [15] | Potency [16] | Potency [17] | Potency [18] | Potency [19]
3.5%: max response [9, 21]
5.27%: max response [9, 22]

C=CCSC[C@@H]1Nc2cc(Cl)c(S(N)(=O)=O)cc2S(=O)(=O)N1
inactive: outcome [1] | Potency [2] | activity change, negative = inhibition [3] -2.73% | outcome [4] | Potency [5] > 20.6 µM | Potency [6] > 20.6 µM | Potency [7] | outcome [8] | activity change, negative = inhibition [9] -0.966% | Potency [11]
-22.1%: max response [9, 22]
-24.3%: max response [9, 21]

CNc1ncnc2c1ncn2[C@@H]1O[C@H](CO)[C@@H](O)[C@@H]1O
-24.1%: max response [9, 22]
inactive: outcome [1] | Potency [2] | activity change, negative = inhibition [3] -5.4% | outcome [4] | Potency [5] > 20.6 µM | Potency [6] > 20.6 µM | Potency [7] | outcome [8] | activity change, negative = inhibition [9] -4.48% | Potency [11]
-18.6%: max response [9, 21]

COc1ccc(C[C@@](C)(N)C(=O)O)cc1OC
-10.3%: max response [9, 21]
-12.4%: max response [9, 22]
inactive: outcome [1] | Potency [2] | activity change, negative = inhibition [3] -8.96% | outcome [4] | Potency [5] > 20.6 µM | Potency [6] > 20.6 µM | Potency [7] | outcome [8] | activity change, negative = inhibition [9] -2.09% | outcome [10] | Potency [11] | Potency [12] | outcome [13] | activity, negative = inhibition ([20]; parasite line A) 3.21% | activity, negative = inhibition ([20]; parasite line B) -23.5% | Potency [14] | Potency [15] | Potency [16] | Potency [17] | Potency [18] | Potency [19]

CCC[C@H]1C[C@H](C(=O)N[C@H]([C@@H]2O[C@H](SC)[C@@H](O)[C@H](O)[C@@H]2O)[C@H](C)O)N(C)C1
-10.9%: max response [9, 22]
-10.3%: max response [9, 21]
inactive: outcome [1] | Potency [2] | activity change, negative = inhibition [3] -5.24% | outcome [4] | Potency [5] > 20.6 µM | Potency [6] > 20.6 µM | Potency [7] | outcome [8] | activity change, negative = inhibition [9] 0.0766% | Potency [11]

CNC[C@H](O)c1ccc(OC(=O)C(C)(C)C)c(OC(=O)C(C)(C)C)c1
inactive: outcome [1] | Potency [2] | activity change, negative = inhibition [3] 1.95% | outcome [4] | Potency [5] > 20.6 µM | Potency [6] > 20.6 µM | Potency [7] | outcome [8] | activity change, negative = inhibition [9] 0.431% | outcome [10] | Potency [12] | outcome [13] | activity, negative = inhibition ([20]; parasite line A) -7.03% | Potency [14] | Potency [15] | Potency [16] | Potency [17] | Potency [18] | Potency [19]
16.1%: max response [9, 22]
14.1%: max response [9, 21]
